# Source: PubChem BioAssay (NCATS)
# Results filed as inconclusive are left out. Calls of active or inactive are those of the source. Unless noted, calls follow the shape of the dose curve; as a rule, active = well fitted curve in the direction sought with a large enough effect; inconclusive = small, poorly fitted or top-dose-only effect, or another doubt; inactive = no such curve, though single readings can be large; an effect the other way counts as inactive or inconclusive.
# How the values were obtained:
# [1] = tested on: Zika virus NS2B-NS3 protease (unlinked complex); assay: Confirmatory screen GU AMC qHTS for Zika virus inhibitors (AID 1347153); conditions: Recombinant NS2B-NS3 protease, AMC substrate fluorescence; series mostly up to 111 µM; also: potency is read from the fitted curve at half-maximal effect; nearly all actives have a fitted effect of over 70% in size
# In short: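 Unlinked enzyme 25 nM, Tris pH 8.0/0.01% Tween 20; cpd 15 min RT, dark; + AMC substrate 10 µM (Km 18.3 µM); 340/450 nm read at t0 and 15 min; % inhibition → 4-param fit.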
# [2] = Confirmatory screen GU Rhodamine qHTS for Zika virus inhibitors qHTS (AID 1347157); conditions: purified enzyme assay, Rhodamine110 substrate fluorescence, 15 min; series mostly up to 114 µM; also: potency is read from the fitted curve at half-maximal effect; nearly all actives have a fitted effect of over 70% in size
# In short: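 Noncovalent NS2B hydrophilic domain/NS3 protease complex (25 nM final) in 10 mM Tris-HCl pH 8.0, 0.01% Tween 20, preincubated 15 min with compounds (up to 114 microM), then 1.5 microM Rhodamine110 substrate. Fluorescence change over 15 min fitted to 4-parameter Hill.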
# [3] = Confirmatory screen NINDS Rhodamine qHTS for Zika virus inhibitors (AID 1347161); conditions: purified enzyme assay, Rhodamine110 substrate fluorescence, 15 min; series mostly up to 114 µM; also: potency is read from the fitted curve at half-maximal effect; nearly all actives have a fitted effect of over 60% in size
# In short: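 Aprotinin served as in-plate control. Conditions: 25 nM linked NS2B-NS3, pH 8.0 Tris buffer, titrated compounds, 15 min preincubation and 15 min reaction with 1.5 microM Rhod110 substrate at room temperature.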
# [4] = tested on: Zika virus NS2B-NS3 protease (linked construct); assay: 384 well plate NINDS Rhodamine confirmatory qHTS for Zika virus inhibitors (AID 1347164); conditions: rhodamine-110 peptide substrate fluorescence; series mostly up to 1 mM;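 also: fluorescence from protease cleavage of Ac-LKRR-rhodamine 110 substrate; potency is read from the fitted curve at half-maximal effect; nearly all actives have a fitted effect of over 65% in size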
# In short: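 Fluorescence at 485/538 nm was measured 25 minutes after adding 10 microM Ac-LKRR-Rd substrate, in the dark at room temperature. The protease (5, 30 or 60 nM final) had been preincubated ~15 minutes with compound; aprotinin as control.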
# [5] = HepG2 cells viability qHTS for Zika virus inhibitors (AID 1347168); conditions: Zika counter-screen; series mostly up to 45.9 µM; also: % is scaled to controls: 0 for no effect and ±100 for the full control effect
# In short: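 qHTS titration; 24-48 h compound exposure, 37 degrees C/5% CO2; DMEM, 4% FBS; CellTiter Glo ATP luminescence.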
# [6] = Tertiary RLuc qRT-PCR qHTS assay for Zika virus inhibitors (AID 1347169); conditions: infected Vero cells, reporter luminescence, 48-72 h; series mostly up to 1.74 µM; also: potency is read from the fitted curve at half-maximal effect; nearly all actives have a fitted effect of over 55% in size
# In short: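 Orthogonal cell-based readout: luminescence measured 1-1.5 hrs after adding live-cell Renilla substrate to Vero cells that had been infected with ZIKV-RLuc (MOI 1-2) post-compound, incubated 48-72 hrs at 37 degrees C.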
# [7] = molecular target: Cytochrome P450 3A4 (Homo sapiens) (UniProt P08684); assay: qHTS Assay for Inhibitors and Substrates of Cytochrome P450 3A4 (AID 884); conditions: recombinant CYP3A4, Luciferin-PPXE luminescence; series mostly up to 57.1 µM; also: nearly all actives have a fitted effect of over 50% in size; also: potency is read from the fitted curve at half-maximal effect; as to activity change, negative = inhibition: % is scaled to controls: 0 for no effect and ±100 for the full control effect
# Cytochrome P450 3A4 (Homo sapiens), sequence (P08684 whole entry, looked up): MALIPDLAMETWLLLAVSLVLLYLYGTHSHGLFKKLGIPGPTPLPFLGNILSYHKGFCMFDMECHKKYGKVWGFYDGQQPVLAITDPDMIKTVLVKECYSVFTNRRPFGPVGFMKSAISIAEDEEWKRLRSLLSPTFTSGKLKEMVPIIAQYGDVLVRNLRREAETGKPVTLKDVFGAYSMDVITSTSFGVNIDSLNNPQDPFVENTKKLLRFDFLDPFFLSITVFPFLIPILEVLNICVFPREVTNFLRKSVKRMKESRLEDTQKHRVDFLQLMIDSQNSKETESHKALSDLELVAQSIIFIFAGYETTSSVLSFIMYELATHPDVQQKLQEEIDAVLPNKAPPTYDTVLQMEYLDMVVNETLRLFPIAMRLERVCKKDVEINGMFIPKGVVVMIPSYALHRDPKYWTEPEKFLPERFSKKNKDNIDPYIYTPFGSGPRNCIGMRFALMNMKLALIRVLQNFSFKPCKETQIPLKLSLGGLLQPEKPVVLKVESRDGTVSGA
# In short: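 Luminescent readout of luciferin produced by CYP3A4 (20 nM) dealkylation of Luciferin-PPXE, 25 uM (its KM). NADPH-driven reaction ran 60 min at RT after 10 min compound preincubation; data scaled to 57 uM ketoconazole as 100% inhibition.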
# [8] = Confirmation and Secondary Assay for Modulators of Hemoglobin Beta Chain Splicing at IVS2 654 locus (AID 910); conditions: HeLa EGFP-654 splicing reporter, GFP fluorescence, 48 h; series mostly up to 46.1 µM;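 also: HeLa cells stably carrying EGFP split by mutant beta-globin IVS2-654 intron; % of control where 0% means no effect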
# In short: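 HeLa cells stably expressing EGFP interrupted by β-globin IVS2-654 intron, seeded overnight in Opti-MEM/2% FCS, then treated 2 days at 37 °C. Restored splicing read as total peak GFP intensity per well by laser scanning cytometry (488 nm excitation, 500–520 nm emission); 500 nM antisense PNA as control.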
# [9] = Confirmation and Secondary Assay for Modulators of Hemoglobin Beta Chain Splicing at IVS2 705 locus (AID 930); conditions: HeLa EGFP-705 splicing reporter, GFP fluorescence, 48 h; series mostly up to 46.1 µM;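 also: HeLa cells stably expressing the EGFP-705 splicing reporter; GFP fluorescence per well restored by corrected splicing of the IVS2-705 intron in EGFP; % of control where 0% means no effect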
# In short: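 Assay measures total GFP intensity per well in HeLa EGFP-705 cells after 2 days with compound; mis-splicing normally truncates EGFP, so fluorescence indicates corrected splicing.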
# [10] = qHTS Assay for Lipid Storage Modulators (AID 1519; calls by dose curve; as to activity change, negative = inhibition: % is scaled to controls: 0 for no effect and ±100 for the full control effect); conditions: Drosophila S3 cells, BODIPY lipid droplet/cell ratio, laser cytometry, cells loaded with oleic acid
# In short: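 Cells seeded at 5,000 per well were treated with compounds over a concentration series and loaded with oleic acid (400 uM, as added). Lipid droplet fluorescence (488 nm excitation, 500-530 nm channel) was read by laser-scanning cytometry and normalized to 20 uM Triacsin C.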
# [11] = molecular target: Ubiquitin carboxyl-terminal hydrolase 1 (Homo sapiens) (UniProt O94782); assay: Inhibitors of USP1/UAF1: Pilot qHTS (AID 504865); conditions: purified USP1/UAF1, Ub-rhodamine cleavage fluorescence; series mostly up to 114 µM;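 also: rhodamine fluorescence freed from ubiquitin-rhodamine substrate followed over time; top concentration of the series differs between compounds; % is scaled to controls: 0 for no effect and ±100 for the full control effect; nearly all actives have a fitted effect of over 35% in size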
# Ubiquitin carboxyl-terminal hydrolase 1 (Homo sapiens), sequence (O94782 whole entry, looked up): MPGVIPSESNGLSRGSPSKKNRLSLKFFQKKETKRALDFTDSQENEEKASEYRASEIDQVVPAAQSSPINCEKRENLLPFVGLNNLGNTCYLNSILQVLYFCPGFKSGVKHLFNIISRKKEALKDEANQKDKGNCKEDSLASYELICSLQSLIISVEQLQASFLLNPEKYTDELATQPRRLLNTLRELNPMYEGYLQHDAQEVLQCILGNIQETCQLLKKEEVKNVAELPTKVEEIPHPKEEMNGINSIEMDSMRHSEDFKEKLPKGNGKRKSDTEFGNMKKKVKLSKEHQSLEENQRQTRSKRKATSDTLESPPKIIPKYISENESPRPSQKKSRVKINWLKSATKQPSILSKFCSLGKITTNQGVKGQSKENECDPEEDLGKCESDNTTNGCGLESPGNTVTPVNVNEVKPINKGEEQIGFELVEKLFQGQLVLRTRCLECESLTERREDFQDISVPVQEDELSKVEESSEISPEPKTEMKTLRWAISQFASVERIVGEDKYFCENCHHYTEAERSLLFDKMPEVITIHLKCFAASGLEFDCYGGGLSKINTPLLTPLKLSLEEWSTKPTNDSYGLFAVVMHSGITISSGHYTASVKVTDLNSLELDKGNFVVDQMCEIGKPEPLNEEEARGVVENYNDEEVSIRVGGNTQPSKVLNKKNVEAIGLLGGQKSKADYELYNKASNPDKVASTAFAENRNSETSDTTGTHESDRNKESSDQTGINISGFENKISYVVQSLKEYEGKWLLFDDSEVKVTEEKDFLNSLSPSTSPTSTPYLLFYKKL
# In short: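 Deubiquitinase activity followed as kinetic rhodamine fluorescence release from 150 nM Ub-Rho. 1 nM USP1/UAF1 with compound, after 15 min room-temperature preincubation, in HEPES pH 7.8 buffer containing TCEP, EDTA, BSA and Tween-20.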
# [12] = molecular target: Cytochrome P450 1A2 (Homo sapiens) (UniProt P05177); assay: p450-cyp1a2 (AID 410; calls by dose curve; also: potency is read from the fitted curve at half-maximal effect;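 as to activity change, negative = inhibition: -100% = full effect of reference inhibitor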); conditions: recombinant CYP1A2, luciferin-ME demethylation, luminescence; series mostly up to 57 µM
# Cytochrome P450 1A2 (Homo sapiens), sequence (P05177 whole entry, looked up): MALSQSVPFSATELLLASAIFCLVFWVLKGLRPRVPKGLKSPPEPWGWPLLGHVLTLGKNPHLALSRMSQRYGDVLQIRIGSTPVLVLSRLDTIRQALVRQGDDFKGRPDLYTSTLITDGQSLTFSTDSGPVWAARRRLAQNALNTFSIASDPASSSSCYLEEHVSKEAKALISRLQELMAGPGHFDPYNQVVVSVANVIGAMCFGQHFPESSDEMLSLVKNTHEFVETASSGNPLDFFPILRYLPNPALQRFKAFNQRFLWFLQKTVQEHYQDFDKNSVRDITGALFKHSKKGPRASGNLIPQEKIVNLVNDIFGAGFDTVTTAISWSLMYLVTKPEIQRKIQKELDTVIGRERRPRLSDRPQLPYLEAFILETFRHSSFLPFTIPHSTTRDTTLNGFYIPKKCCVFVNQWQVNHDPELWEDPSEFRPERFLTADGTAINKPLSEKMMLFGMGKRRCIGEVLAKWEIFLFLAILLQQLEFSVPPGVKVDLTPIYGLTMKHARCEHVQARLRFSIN
# In short: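 O-Demethylation of luciferin 6' methyl ether by human CYP1A2 is monitored as luciferase luminescence. Substrate sits at Km (100uM); enzyme is 20nM. Values are scaled to 57 uM furafylline as maximal inhibition.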
# [13] = molecular target: Glucocorticoid receptor (Homo sapiens) (UniProt P04150); assay: GR-GFP Redistribution (AID 450;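 active = compounds whose dose series gives a full or clear partial fitted curve of increased nuclear translocation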; also: potency is read from the fitted curve at half-maximal effect); conditions: U2OS GR-GFP nuclear translocation, laser cytometry, 2 h
# Glucocorticoid receptor (Homo sapiens), sequence (P04150 whole entry, looked up, the tested form may be a part): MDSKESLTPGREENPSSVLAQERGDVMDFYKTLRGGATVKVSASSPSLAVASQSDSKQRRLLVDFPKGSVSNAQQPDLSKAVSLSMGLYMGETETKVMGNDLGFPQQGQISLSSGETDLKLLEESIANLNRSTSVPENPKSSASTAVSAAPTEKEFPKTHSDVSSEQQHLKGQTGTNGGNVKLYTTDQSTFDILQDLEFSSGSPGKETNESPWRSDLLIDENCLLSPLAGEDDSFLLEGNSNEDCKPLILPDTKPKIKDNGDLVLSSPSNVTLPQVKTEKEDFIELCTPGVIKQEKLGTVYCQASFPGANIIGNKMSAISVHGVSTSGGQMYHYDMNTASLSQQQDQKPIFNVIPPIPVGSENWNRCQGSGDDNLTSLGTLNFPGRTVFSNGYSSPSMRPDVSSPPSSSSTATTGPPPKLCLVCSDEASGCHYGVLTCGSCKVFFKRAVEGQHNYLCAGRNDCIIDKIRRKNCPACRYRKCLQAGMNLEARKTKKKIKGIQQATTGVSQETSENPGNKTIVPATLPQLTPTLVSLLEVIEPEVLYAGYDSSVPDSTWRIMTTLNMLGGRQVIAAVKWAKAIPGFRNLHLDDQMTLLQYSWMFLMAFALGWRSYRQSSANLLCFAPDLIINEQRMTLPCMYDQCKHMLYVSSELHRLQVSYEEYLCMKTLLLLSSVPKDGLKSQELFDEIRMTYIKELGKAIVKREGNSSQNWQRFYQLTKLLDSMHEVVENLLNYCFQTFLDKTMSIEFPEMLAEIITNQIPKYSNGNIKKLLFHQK
# [14] = molecular target: Glucocorticoid receptor (Homo sapiens) (UniProt P04150); assay: GR-EFC Redistribution (AID 451; calls by dose curve; also: potency is read from the fitted curve at half-maximal effect); conditions: CHO-K1 GR-EFC translocation, beta-gal luminescence, 2 h
# In short: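 CHO-K1 cells expressing nuclear EA and GR-ED fragments of b-gal; compounds titrated up to 46 uM final, 2 h at 37 C. GR nuclear translocation read as complemented b-gal luminescence after 1 h RT detection.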
# [15] = molecular target: Cytochrome P450 2C19 (Homo sapiens) (UniProt P33261); assay: qHTS Assay for Inhibitors and Substrates of Cytochrome P450 2C19 (AID 899); conditions: recombinant CYP2C19, luciferin-H EGE luminescence; series mostly up to 57.1 µM; also: potency is read from the fitted curve at half-maximal effect; nearly all actives have a fitted effect of over 60% in size
# Cytochrome P450 2C19 (Homo sapiens), sequence (P33261 whole entry, looked up): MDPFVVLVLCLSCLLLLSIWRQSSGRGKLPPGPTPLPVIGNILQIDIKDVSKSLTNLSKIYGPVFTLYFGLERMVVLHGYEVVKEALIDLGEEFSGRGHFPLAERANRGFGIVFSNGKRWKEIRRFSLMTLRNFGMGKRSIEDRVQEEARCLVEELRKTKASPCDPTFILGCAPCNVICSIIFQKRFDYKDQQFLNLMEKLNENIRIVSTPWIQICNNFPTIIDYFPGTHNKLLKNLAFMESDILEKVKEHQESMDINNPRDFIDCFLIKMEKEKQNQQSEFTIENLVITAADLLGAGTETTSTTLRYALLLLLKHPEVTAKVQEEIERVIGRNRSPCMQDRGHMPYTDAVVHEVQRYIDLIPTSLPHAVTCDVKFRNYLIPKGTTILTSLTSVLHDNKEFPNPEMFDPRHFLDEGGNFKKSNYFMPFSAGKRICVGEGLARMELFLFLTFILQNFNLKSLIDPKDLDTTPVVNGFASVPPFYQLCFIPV
# In short: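 5 nM human CYP2C19 with 10uM Luciferin-H EGE (at KM) in 50mM KPO4, compound preincubated 10 min at 37C, then NADPH regeneration for 60 min at 37C. Luciferin read by luminescence after detection reagent; normalized to 57uM ketoconazole as full inhibition.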
# [16] = molecular target: DNA dC->dU-editing enzyme APOBEC-3G (Homo sapiens) (UniProt Q9HC16); assay: qHTS for inhibitors of Vif-A3G interactions: Validation (AID 588379); conditions: Vif-A3G protein interaction assay; series mostly up to 46.1 µM; also: 0% is about no effect
# DNA dC->dU-editing enzyme APOBEC-3G (Homo sapiens), sequence (Q9HC16 whole entry, looked up): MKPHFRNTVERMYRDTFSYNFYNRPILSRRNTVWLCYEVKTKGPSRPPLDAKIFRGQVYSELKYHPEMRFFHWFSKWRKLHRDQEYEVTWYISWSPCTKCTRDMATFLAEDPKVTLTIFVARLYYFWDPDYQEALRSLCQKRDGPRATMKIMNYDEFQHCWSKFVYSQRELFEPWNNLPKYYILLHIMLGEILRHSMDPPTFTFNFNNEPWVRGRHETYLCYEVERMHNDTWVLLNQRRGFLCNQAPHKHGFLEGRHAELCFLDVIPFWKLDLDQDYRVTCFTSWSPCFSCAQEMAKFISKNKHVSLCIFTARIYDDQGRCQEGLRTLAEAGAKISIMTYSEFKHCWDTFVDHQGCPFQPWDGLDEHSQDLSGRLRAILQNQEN
# In short: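 Yellow fluorescence (Ex 488, Em 500-530) of Vif-coexpressing HeLa A3G-eYFP cells, scanned by Acumen cytometer, reports blocked A3G degradation. Cells plated at 700/well overnight at 37 deg C before compound addition, then a further overnight compound incubation at 37 deg C.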
# [17] = AP1 Signaling Pathway (AID 357; active = well fitted curve in either direction with a large enough effect, not every such curve was filed as active;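 also: ME-180 reporter cells stimulated with EGF at its EC50 level; % is scaled to controls: 0 for no effect and ±100 for the full control effect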); conditions: ME-180 (cervical carcinoma) AP-1-bla reporter, EGF-induced, beta-lactamase ratio, 5 h
# In short: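 A ratiometric CCF4 readout (405 nm excitation; 460 and 530 nm emission) quantified AP-1-driven beta-lactamase in ME-180 cells after 5 h with compound and EC50 EGF; AC50 values were derived for activators and inhibitors.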
# [18] = molecular target: Cytochrome P450 3A4 (Homo sapiens) (UniProt P08684); assay: qHTS Assay for Activators of Cytochrome P450 3A4 (AID 885); conditions: recombinant CYP3A4, Luciferin-PPXE luminescence, 60 min; series mostly up to 57.1 µM; also: nearly all actives have a fitted effect of over 65% in size
# In short: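 Using 20nM recombinant human CYP3A4 in potassium phosphate (200mM), substrate Luciferin-PPXE at 25uM, luminescent luciferin detection followed a 60-min RT NADPH reaction; data scaled to 57 uM ketoconazole.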
# [19] = molecular target: Voltage-gated inwardly rectifying potassium channel KCNH2 (Homo sapiens) (UniProt Q12809); assay: qHTS Assay for Small Molecule Inhibitors of the Human hERG Channel Activity (AID 588834); conditions: U2OS BacMam hERG, FluxOR thallium flux fluorescence; series mostly up to 46.1 µM;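 also: lower thallium flux fluorescence means stronger hERG block; nearly all actives have a fitted effect of over 50% in size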; also: potency is read from the fitted curve at half-maximal effect
# Voltage-gated inwardly rectifying potassium channel KCNH2 (Homo sapiens), sequence (Q12809 whole entry, looked up): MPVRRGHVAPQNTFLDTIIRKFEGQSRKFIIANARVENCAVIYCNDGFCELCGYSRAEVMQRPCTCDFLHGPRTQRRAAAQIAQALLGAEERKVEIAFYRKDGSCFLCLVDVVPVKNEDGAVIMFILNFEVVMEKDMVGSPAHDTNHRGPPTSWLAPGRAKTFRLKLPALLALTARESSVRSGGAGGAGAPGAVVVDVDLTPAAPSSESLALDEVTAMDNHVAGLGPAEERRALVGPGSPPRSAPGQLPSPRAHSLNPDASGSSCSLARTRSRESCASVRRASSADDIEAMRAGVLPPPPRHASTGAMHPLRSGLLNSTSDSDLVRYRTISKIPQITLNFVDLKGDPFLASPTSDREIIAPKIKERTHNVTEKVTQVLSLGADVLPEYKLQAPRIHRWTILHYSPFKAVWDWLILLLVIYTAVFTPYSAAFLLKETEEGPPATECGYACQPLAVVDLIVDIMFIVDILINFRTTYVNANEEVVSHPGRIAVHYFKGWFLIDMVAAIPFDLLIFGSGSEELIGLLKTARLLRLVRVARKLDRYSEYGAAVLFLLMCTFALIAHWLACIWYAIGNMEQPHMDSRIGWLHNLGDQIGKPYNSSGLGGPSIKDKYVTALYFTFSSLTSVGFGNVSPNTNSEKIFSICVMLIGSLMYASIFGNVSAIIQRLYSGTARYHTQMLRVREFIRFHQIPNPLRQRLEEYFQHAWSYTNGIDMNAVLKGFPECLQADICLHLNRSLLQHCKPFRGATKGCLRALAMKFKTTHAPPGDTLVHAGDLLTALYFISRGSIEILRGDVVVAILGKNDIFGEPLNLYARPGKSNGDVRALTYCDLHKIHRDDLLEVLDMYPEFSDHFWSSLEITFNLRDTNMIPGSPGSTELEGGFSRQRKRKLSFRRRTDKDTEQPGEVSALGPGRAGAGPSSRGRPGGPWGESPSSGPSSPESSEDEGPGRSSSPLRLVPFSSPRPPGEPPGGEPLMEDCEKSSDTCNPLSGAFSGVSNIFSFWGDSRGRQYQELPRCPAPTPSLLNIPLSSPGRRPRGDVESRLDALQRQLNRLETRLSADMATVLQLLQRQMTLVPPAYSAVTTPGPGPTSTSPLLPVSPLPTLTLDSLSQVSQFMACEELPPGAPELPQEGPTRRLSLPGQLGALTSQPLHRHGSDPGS
# In short: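 hERG block measured as reduced thallium-dye (FluxOR) fluorescence after stimulation buffer addition, read over 2 min. Cells were hERG-BacMam-transduced U2OS exposed to compound ~10 min […]; concentration-response fitted with Hill equation for AC50.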
# [20] = molecular target: N-terminal Xaa-Pro-Lys N-methyltransferase 1 (Homo sapiens) (UniProt Q9BV86); assay: Confirmatory qHTS for Inhibitors of N-terminal methyltransferase 1 (NTMT1): MTaseGlo Assay (AID 1645874); conditions: NTMT1 enzyme, MTase-Glo SAH luminescence; series mostly up to 100 µM; also: potency is read from the fitted curve at half-maximal effect; nearly all actives have a fitted effect of over 65% in size
# N-terminal Xaa-Pro-Lys N-methyltransferase 1 (Homo sapiens), sequence (Q9BV86 whole entry, looked up): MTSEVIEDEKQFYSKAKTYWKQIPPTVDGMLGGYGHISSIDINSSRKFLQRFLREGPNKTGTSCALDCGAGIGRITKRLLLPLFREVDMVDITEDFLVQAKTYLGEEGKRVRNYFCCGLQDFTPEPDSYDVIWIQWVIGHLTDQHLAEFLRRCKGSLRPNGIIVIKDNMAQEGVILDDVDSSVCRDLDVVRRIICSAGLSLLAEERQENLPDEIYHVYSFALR
# In short: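 Room-temperature NTMT1 reaction, 30 min, with 100 uM SAM and 1 uM SPKRIA substrate; enzyme 125 nM. Read-out: MTase-Glo luminescence, normalized to no-enzyme and DMSO controls.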
smiles,measurement,setting,value
CN(Cc1ccc(C(=O)O)cc1)c1ccc(OCc2c(-c3c(Cl)cccc3Cl)noc2C2CC2)nc1C(F)(F)F,Potency,[1],13.9 µM (active)
same,Potency,[2],2.21 µM (active)
same,Potency,[3],2.21 µM (active)
same,Potency,[4],6.31 µM (active)
same,Potency,[5],inactive
same,Potency,[6],13.1 µM (active)
CC(=O)N1c2ccc(-c3ccc(C(=O)O)cc3)cc2C(Nc2ccc(Cl)cc2)CC1C (centres undefined),Potency,[2],17.5 µM (active)
same,Potency,[3],12.4 µM (active)
same,Potency,[4],70.8 µM (active)
same,Potency,[5],inactive
same,Potency,[6],0.093 µM (active)
CCCCC(=O)N(Cc1ccc(-c2ccccc2-c2nn[nH]n2)cc1)C(C(=O)O)C(C)C (centres undefined),Potency,[7],inactive
same,outcome,[8],inactive
same,outcome,[9],inactive
same,"activity change, negative = inhibition",[10]; at 57.5 µM (top of the series),-6.27% (inactive)
same,max response,[10]; measured here: cell count channel max response,7.79%
same,max response,[10]; measured here: lipid channel max response,4.86%
same,Potency,[11],inactive
Clc1ccccc1CNCC1CCC(CNCc2ccccc2Cl)CC1 (centres undefined),Potency,[12],inactive
same,Potency,[13],> 46 µM (inactive)
same,Potency,[14],> 46 µM (inactive)
same,Potency,[15],794 nM (active)
same,Potency,[11],inactive
same,Potency,[16],inactive
Cc1ccn(-c2cc(Cl)ccc2[C@@H](Oc2cc(-c3ccc(C[C@H](N)C(=O)O)cc3)nc(N)n2)C(F)(F)F)n1,Potency,[2],22.1 µM (active)
same,Potency,[3],24.8 µM (active)
same,Potency,[4],28.2 µM (active)
same,Potency,[6],20.8 µM (active)
O=C(O)c1ccc(O)c2ncc(N3CCCN(CCc4cccc5ccccc45)CC3)cc12,Potency,[1],49.4 µM (active)
same,Potency,[2],13.9 µM (active)
same,Potency,[3],13.9 µM (active)
same,Potency,[4],3.55 µM (active)
same,Potency,[5],inactive
same,Potency,[6],6.58 µM (active)
CC(C)=CCC/C(C)=C/CC/C(C)=C/CSc1ccccc1C(=O)O,"activity change, negative = inhibition",[17]; at 38 µM (top of the series),14.1% (inactive)
same,Potency,[12],12.6 µM (active)
same,Potency,[13],> 46 µM (inactive)
same,Potency,[14],> 46 µM (inactive)
same,Potency,[18],inactive
same,Potency,[19],inactive
same,Potency,[20],39.8 µM (active)
O=C(O)c1ccc2c3c1cccc3c(=O)n1c3ccccc3nc21,Potency,[12],15.8 µM (active)
same,Potency,[13],> 46 µM (inactive)
same,Potency,[14],> 46 µM (inactive)
same,Potency,[15],3980 nM (active)
same,Potency,[16],inactive
CS(=O)(=O)CCNCc1nc(-c2ccc3ncnc(Nc4ccc(OCc5cccc(F)c5)c(Cl)c4)c3c2)cs1,Potency,[7],2.51 µM (active)
same,Potency,[18],inactive
C=CC(=O)c1ccc2ccccc2c1,Potency,[7],25.1 µM (active)
same,Potency,[18],inactive
Cc1nc2c(O)cccc2c(=O)[nH]1,Potency,[13],> 46 µM (inactive)
same,Potency,[14],> 46 µM (inactive)
same,Potency,[15],398 nM (active)
same,Potency,[11],inactive
same,Potency,[16],inactive
CN1CCN(CCC=C2c3ccccc3Sc3ccc(S(=O)(=O)N(C)C)cc32)CC1,"activity change, negative = inhibition",[17]; at 38 µM (top of the series),18.8% (inactive)
same,Potency,[12],inactive
same,Potency,[18],inactive
same,outcome,[8],inactive
same,outcome,[9],inactive
same,Potency,[11],inactive
same,Potency,[19],10 µM (active)
CCOC(=O)CCC(=O)O[C@H]1[C@H](O[C@@H]2[C@@H](C)[C@H](O[C@H]3C[C@@](C)(OC)[C@@H](O)[C@H](C)O3)[C@@H](C)C(=O)O[C@H](CC)[C@@](C)(O)[C@H](O)[C@@H](C)C(=O)[C@H](C)C[C@@]2(C)O)O[C@H](C)C[C@@H]1N(C)C,"activity change, negative = inhibition",[17]; at 17.2 µM (top of the series),-0.678% (inactive)
same,Potency,[13],> 20.6 µM (inactive)
COc1cc(/C=C(\C#N)C(N)=O)cc(CSc2nc3ccccc3s2)c1O,Potency,[12],1.26 µM (active)
same,Potency,[14],> 46 µM (inactive)
same,Potency,[7],3.98 µM (active)
same,Potency,[18],inactive
same,Potency,[15],3160 nM (active)
same,Potency,[16],inactive
C=C1C(=O)O[C@H]2[C@H]1CC/C(C)=C\CC[C@@]1(C)O[C@@H]21,Potency,[19],inactive
Cn1cc(C2=C(c3cn(CCCSC(=N)N)c4ccccc34)C(=O)NC2=O)c2ccccc21,Potency,[18],inactive
same,Potency,[20],6.02 µM (active)
Nc1ncnc2c1c(I)cn2C1OC(CO)C(O)C1O (centres undefined),Potency,[7],inactive
same,outcome,[8],inactive
same,outcome,[9],inactive
same,Potency,[11],inactive
same,Potency,[20],0.851 µM (active)
Cc1nc(CN(C)c2ncnc3ccc(-c4ccc5c(c4)OCO5)cc23)cs1,Potency,[20],4.26 µM (active)
